Compound activity (PubChem)
Only some compounds are listed: those with a hit (about 10% of all), similar ones and a draw of the others.
HEK cytotox = Cytotoxic Profiling in HEK 293 Cell Line of Diverse Libraries Using Quantitative High-Throughput Screening; HEK 293 viability, ATP luminescence (CellTiter-Glo), 48-72 h; Potency, µM (doses to about 115 µM), without a hit: top-dose activity change, negative = cytotoxicity, actives largely listed as inhibitors; hit rate 6.6% among 94,000; AID 1345083, 2018; also: nearly all actives have a fitted effect of over 60% in size
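Viability of HEK 293 cells, plated at 250 cells/well, was judged by cellular ATP after compound treatment for 48 or 72 hr. Luminescence was imaged 10 min after CellTiter-Glo addition at room temperature.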
Luciferase inh = Firefly luciferase inhibition profiling of diverse chemical library using quantitative high-throughput screening; hit rate 2.5% among 76,000; AID 1347043, 2019; Potency, µM (series often up to 115 µM), hits mostly inhibitors; Luciferin 4-monooxygenase (Photinus pyralis), P08659; purified P. pyralis luciferase, luminescence, biochemical; also: nearly all actives have a fitted effect of over 65% in size
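FLuc 10nM, D-luciferin 10uM, ATP 10uM, Mg acetate 10mM, Tris acetate pH 7.5, Tween/BSA; cpd qHTS; enzyme added last; CCD luminescence.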
3T3 cytotox = Cytotoxic Profiling in NIH 3T3 Cell Line of Diverse Libraries Using Quantitative High-Throughput Screening | NIH 3T3 viability, CellTiter-Glo ATP luminescence, 48-72 h | Potency, µM (highest dose often 96.7 µM), without a hit: at the top dose activity change, negative = cytotoxicity, usual class: inhibitors | hit rate 4.3% among 94,000 | AID 1345082, 2018; also: nearly all actives have a fitted effect of over 55% in size
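Luminescent ATP readout (CellTiter-Glo, 10 min RT) after 48 or 72 hr compound exposure of NIH 3T3 cells seeded at 400 cells/well in 1536-well format; quantitative HTS.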
hNpr1 antagonist = Natriuretic polypeptide receptor (hNpr1) antagonism - Primary qHTS. Atrial natriuretic peptide receptor 1 (Homo sapiens), P16066. HEK293 hNpr1 GloSensor cGMP, ANP-stimulated luminescence. Potency, µM (doses to about 46.3 µM), without a hit: at the highest dose activity change, negative = inhibition, hits mostly inhibitors. hit rate 1.6% among 76,000; calls by dose curve; also: nearly all actives have a fitted effect of over 60% in size
Target sequence (P16066 whole entry, looked up): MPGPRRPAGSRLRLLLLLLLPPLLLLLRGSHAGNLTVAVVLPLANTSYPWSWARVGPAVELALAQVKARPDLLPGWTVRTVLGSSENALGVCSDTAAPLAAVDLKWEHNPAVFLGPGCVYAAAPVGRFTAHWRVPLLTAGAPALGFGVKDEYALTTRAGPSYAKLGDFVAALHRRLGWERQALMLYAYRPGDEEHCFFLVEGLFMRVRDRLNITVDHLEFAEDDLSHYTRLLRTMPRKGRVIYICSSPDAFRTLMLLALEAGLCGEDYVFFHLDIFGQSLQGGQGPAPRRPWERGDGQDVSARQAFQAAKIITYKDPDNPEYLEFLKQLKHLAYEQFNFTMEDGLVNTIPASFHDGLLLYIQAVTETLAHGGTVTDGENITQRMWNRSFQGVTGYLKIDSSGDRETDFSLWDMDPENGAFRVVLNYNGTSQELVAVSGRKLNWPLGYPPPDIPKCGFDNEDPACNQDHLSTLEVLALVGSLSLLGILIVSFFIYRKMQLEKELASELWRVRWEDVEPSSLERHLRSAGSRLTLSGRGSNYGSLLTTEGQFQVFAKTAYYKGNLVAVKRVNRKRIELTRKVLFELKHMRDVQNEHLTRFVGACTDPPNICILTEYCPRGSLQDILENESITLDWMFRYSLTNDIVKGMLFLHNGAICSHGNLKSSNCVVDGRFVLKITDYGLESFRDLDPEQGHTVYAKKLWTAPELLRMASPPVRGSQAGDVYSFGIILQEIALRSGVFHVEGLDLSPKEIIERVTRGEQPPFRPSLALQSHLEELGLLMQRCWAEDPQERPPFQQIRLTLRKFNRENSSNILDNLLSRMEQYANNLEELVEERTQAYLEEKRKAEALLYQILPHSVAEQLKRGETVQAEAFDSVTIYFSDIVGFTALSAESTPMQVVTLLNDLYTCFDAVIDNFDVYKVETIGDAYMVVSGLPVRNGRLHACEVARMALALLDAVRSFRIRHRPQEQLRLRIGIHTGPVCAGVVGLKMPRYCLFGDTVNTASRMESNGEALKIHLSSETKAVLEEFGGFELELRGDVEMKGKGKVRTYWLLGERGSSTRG
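HEK293 cells stably expressing human Npr1 and cGMP GloSensor pGS-40F, loaded 2 h with 2% GloSensor reagent, given compound 30 min at room temperature. Luminescence read before and 20 min after 0.1 nM hNppA.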
GPT2 inh = Primary qHTS assay for inhibitors of Glutamate pyruvate transaminase 2 (GPT2) | AID 1671188, 2021 | Alanine aminotransferase 2 (Homo sapiens), Q8TD30 | Recombinant GPT2, coupled pyruvate oxidase/HRP Amplex Red fluorescence | hit rate 0.25% among 100,000 | Potency, µM (titrated, usually from 57.7 µM), without a hit: at the highest dose activity change, negative = inhibition, usual class: inhibitors; also: nearly all actives have a fitted effect of over 60% in size
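Fluorescence read-out: pyruvate from GPT2 turnover coupled to pyruvate oxidase, HRP and Amplex Red (0.2mM ThPP, 0.2U/mL PO and HRP, 50uM Amplex final). Substrates 250uM a-KG, 2mM L-alanine; enzyme 10ng/uL; 30 min RT.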
Numbers without * were called inactive; i = inactive; ? = inconclusive; / = no result given; [ ] = dose if it differs, or a comment. Unless noted, calls follow the shape of the dose curve; as a rule, active = well fitted curve in the direction sought with a large enough effect; inconclusive = small, poorly fitted or top-dose-only effect, or another doubt; inactive = no such curve, though single readings can be large; an effect the other way counts as inactive or inconclusive. % is scaled to controls: 0 for no effect and ±100 for the full control effect; potency is read from the fitted curve at half-maximal effect.

SMILES | HEK cytotox | Luciferase inh | 3T3 cytotox | hNpr1 antagonist | GPT2 inh
CC(C)OCCCNC(=O)C1CCCN1c1nccc(Nc2ccccc2F)n1 (stereo not given) | -28% | / | -11% | / | 1%
O=C(NCc1ccc(C(F)(F)F)cc1)C1CCCN(Cc2cccc(-c3ccsc3)c2)C1 (stereo not given) | ? | / | 35µM* | / | /
CN(Cc1ccc(N2CCNC2=O)cc1)CC1CCCN(CCc2ccc(F)cc2)C1 (stereo not given) | ? | i | ? | 4% | -4%
COc1ccccc1-c1ccc(C(=O)N2CCC(C(=O)NC3CCCC3)CC2)cc1 | 28µM* | / | ? | / | -17%
COc1ccc(S(=O)(=O)N2CCOC[C@H](Oc3ccccc3)C2)cc1 | 63µM* | i | ? | -9%[70.6 µM] | 0%[88.5 µM]
CC(C)CCN1CCc2nc(C(C)C)nc(-c3ccc(Cl)cc3)c2CC1 | ? | / | -27% | / | -5%
Cc1cc(C2CCCN2C(=O)c2ccc(-c3ccccc3Cl)o2)no1 (stereo not given) | 45µM* | ? | ? | 4% | -5%
COc1ccc(-c2noc(-c3nc(-c4cccnc4)no3)n2)cc1 | 13% | i | 4% | -1% | -1%
CN1CC2(CCN(Cc3cn[nH]c3-c3cccs3)CC2)CC1C(=O)N1CCOCC1 (stereo not given) | i | i | -18% | -6% | i
CN1C[C@H](O)[C@]2(CCN(Cc3ccc(OC(F)(F)F)cc3)C2)S1(=O)=O | ? | / | -27% | / | /
COCCC(=O)NCC12CCCC=C1N(CC1CC1)C(=O)CC2 (stereo not given) | -6% | / | ? | / | i
CNC(=O)[C@H]1C[C@H](Oc2ccccc2)CN1Cc1cn(C)c2ccc(OC)cc12 | 28µM* | i | 32µM* | -3% | -3%
COc1ccc(-n2cc(CN3CCCN(C)CC3)c(-c3cccc(F)c3)n2)cc1 | ? | i | 45µM* | -6% | -49%
O=C(c1ccc(C2CCCNC2)cc1)N1CCC(Oc2cccc(F)c2)CC1 (stereo not given) | 28µM* | i | 40µM* | -14% | ?
COc1ccc(-c2cc(C[C@H]3CNCC[C@H]3CC(=O)NC(C)C)no2)cc1 | -21%[172 µM] | i | -10%[174 µM] | -4%[70.6 µM] | -4%[88.5 µM]
Cc1ccc(CNC(=O)c2ccc3c(c2)CN(C2CCC2)CCO3)cc1 | -18% | i | -16% | -1% | -3%
CCCCc1ncc(CN(C)CC2CCCN(CCc3ccc(F)cc3)C2)[nH]1 (stereo not given) | 40µM* | i | ? | 2% | ?
CN1CC(=O)N(C2CCNC2)Cc2c(NC3CCCCCC3)ncnc21 (stereo not given) | -18% | / | -21% | / | i
COCCN1CCCCCC(O)c2cc(C(=O)Nc3cc(C)ccc3OC)ccc21 (stereo not given) | 45µM* | ? | ? | -2% | -4%
CCc1ccc(NC(=O)c2cc(-c3ccc[nH]3)n[nH]2)cc1 | ? | 3.2µM* | -17% | 7% | 4%
O=C(NCc1cccc(Cl)c1)c1cc(-c2ccc(F)cc2)c2nncn2n1 | ? | / | ? | / | 1%
CNC(=O)CCn1ncc2cc(OCc3ccccc3-c3cccc(CO)c3)ccc21 | 79µM* | 16µM* | ? | ? | -12%[88.5 µM]
CCc1ccc(CN2CCCC(CNC(=O)c3cccc(OC)c3OC)C2)o1 (stereo not given) | ? | i | -3% | 6% | ?
Cc1ccc(-c2cccc(CN3CCCC3C(=O)NCC3CC3)c2)cc1Cl (stereo not given) | 32µM* | / | ? | / | /
O=C(NCc1ccc(Cl)cc1)c1ccc2nnc(-c3ccc(OC(F)(F)F)cc3)n2c1 | ? | / | ? | / | i
